# Source: PubChem BioAssay (NCI)
# Several values for one entry are separate records, joined by “and”; a condition that tells them apart may be missing. Equal entries are not always repeated. The panel holds about 79,000 compounds, 15% with a hit somewhere; the sample as a whole holds those more often. More than one record can exist for a structure, and the calls need not agree. Activity calls are given as the source filed them. Cut-off read from the data, not from the text of the source: active = growth inhibition above about 70%; inactive = the rest.
# Columns and labels:
# [1] = NCI Yeast Anticancer Drug Screen. Data for the rad52 strain (AID 147);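 note: 0% = growth of vehicle-treated control cultures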; conditions: S. cerevisiae rad52 mutant growth inhibition, stronger effect = higher value
# Procedure, shortened: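 DNA repair-defective yeast; compound exposure; growth scored against vehicle controls.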
# [2] = NCI Yeast Anticancer Drug Screen. Data for the wt1 strain (AID 149);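 note: 0% = growth of vehicle-treated wt1 cultures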; conditions: S. cerevisiae wt1 strain (SPY 50644) growth inhibition, stronger effect = higher value
# Procedure, shortened: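 Vehicle-normalised growth inhibition; strain wt1; compound exposure.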
# [3] = NCI Yeast Anticancer Drug Screen. Data for the rad50EPP+ strain (AID 151);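 note: 0% = growth of vehicle-treated control cultures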; conditions: S. cerevisiae rad50 mutant strain, stronger effect = higher value
# Procedure, shortened: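 rad50EPP+ yeast treated with test compounds. Readout: growth vs vehicle control.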
# [4] = NCI Yeast Anticancer Drug Screen. Data for the mgt1 strain (AID 153); conditions: S. cerevisiae mgt1 mutant growth inhibition, stronger effect = higher value
# Procedure, shortened: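 Growth inhibition relative to vehicle controls was scored for the mgt1 yeast strain after compound exposure.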
# [5] = NCI Yeast Anticancer Drug Screen. Data for the rad50 strain (AID 155);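 note: 0% = growth of vehicle-only cultures of the same strain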; conditions: S. cerevisiae rad50 strain growth inhibition, stronger effect = higher value
# Procedure, shortened: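 A DNA repair-deficient yeast mutant serves as the test organism; compound-induced growth inhibition is calculated against vehicle-treated cells.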
# [6] = NCI Yeast Anticancer Drug Screen. Data for the mec2-1 strain (AID 157); conditions: S. cerevisiae mec2-1 strain, stronger effect = higher value
# Procedure, shortened: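 Growth inhibition is read against vehicle-treated controls after compound exposure of the mec2-1 yeast strain, which is defective in DNA damage repair or cell cycle control.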
# [7] = NCI Yeast Anticancer Drug Screen. Data for the rad14 strain (AID 159);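 note: 0% = growth of vehicle-treated control cultures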; conditions: S. cerevisiae rad14 strain growth inhibition, stronger effect = higher value
# Procedure, shortened: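 Vehicle-treated cultures served as the baseline for growth inhibition of a DNA repair-mutant yeast strain exposed to each compound.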
# [8] = NCI Yeast Anticancer Drug Screen. Data for the sgs1 mgt1 strain (AID 161);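 note: 0% = growth of cultures given vehicle only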; conditions: S. cerevisiae sgs1 mgt1 strain, stronger effect = higher value
# Procedure, shortened: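 This yeast growth screen uses a strain with defined DNA-repair lesions; compound-treated growth is compared with vehicle-treated growth.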
# [9] = NCI Yeast Anticancer Drug Screen. Data for the CLN2oe strain (AID 163);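 note: 0% = growth of vehicle-only control cultures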; conditions: S. cerevisiae CLN2oe strain, stronger effect = higher value
# Procedure, shortened: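 Compound-treated yeast; growth vs vehicle ctrl = % inhibition. Genetically altered strain (cell-cycle control).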
# [10] = NCI Yeast Anticancer Drug Screen. Data for the cln2 rad14 strain (AID 165);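 note: 0% = growth equal to vehicle treated cultures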; conditions: S. cerevisiae cln2 rad14 strain, stronger effect = higher value
# Procedure, shortened: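 Growth inhibition, relative to vehicle-treated controls, is the read-out. The test organism is a yeast strain with defined genetic alterations, cln2 rad14.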
# [11] = NCI Yeast Anticancer Drug Screen. Data for the bub3 strain (AID 167); conditions: S. cerevisiae bub3 mutant strain, stronger effect = higher value
# Procedure, shortened: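 Inhibition values come from growth of compound-treated mutant yeast normalised to vehicle-treated controls.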
# [12] = NCI Yeast Anticancer Drug Screen. Data for the wt2 strain (AID 169);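 note: 0% = growth of vehicle-treated yeast cultures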; conditions: S. cerevisiae wt2 strain growth inhibition, stronger effect = higher value
# Procedure, shortened: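 Compound exposure of yeast; growth compared with vehicle controls; inhibition reported.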
# [13] = NCI Yeast Anticancer Drug Screen. Data for the mlh1 strain (AID 171);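 note: 0% = growth of vehicle-treated control cultures of the same strain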; conditions: S. cerevisiae mlh1 strain growth inhibition, stronger effect = higher value
# Procedure, shortened: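 Compounds are applied to a genetically altered yeast strain, and its growth is compared with that of vehicle-treated cultures to give percent inhibition.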
# [14] = NCI Yeast Anticancer Drug Screen. Data for the sgs1 strain (AID 173);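 note: 0% = growth of vehicle-only control cultures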; conditions: S. cerevisiae sgs1 mutant, stronger effect = higher value
# Procedure, shortened: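 Compounds applied to genetically altered yeast; growth compared with vehicle-treated cultures to give % inhibition.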
# [15] = NCI Yeast Anticancer Drug Screen. Data for the rad18 strain (AID 177); conditions: S. cerevisiae rad18 mutant growth inhibition, stronger effect = higher value
# Procedure, shortened: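 Compounds are applied to a repair-deficient yeast strain, and growth is compared with that of vehicle-treated cultures to give percent inhibition.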
# [16] = at 5.0 µM (retest, dose inferred, filed as 0.5)
# [17] = at 50.0 µM (retest, dose inferred, filed as 5.0)
smiles,measurement,setting,value
Cc1ccc(N=Nc2ccc(O)c(=O)cc2)cc1,growth inhibition,[1]; at 1.2 µM,-11% (inactive)
same,growth inhibition,[1]; at 3.7 µM,1% (inactive)
same,growth inhibition,[1]; at 11.0 µM,54% (inactive)
same,growth inhibition,[1]; at 33.0 µM,89% (active)
same,growth inhibition,[1]; at 100.0 µM,93% (active)
same,growth inhibition,[2]; at 1.2 µM,1% (inactive)
same,growth inhibition,[2]; at 3.7 µM,25% (inactive)
same,growth inhibition,[2]; at 11.0 µM,37% (inactive)
same,growth inhibition,[2]; at 33.0 µM,78% (active)
same,growth inhibition,[2]; at 100.0 µM,91% (active)
same,growth inhibition,[3]; at 1.2 µM,-31% (inactive)
same,growth inhibition,[3]; at 3.7 µM,-64% (inactive)
same,growth inhibition,[3]; at 11.0 µM,-24% (inactive)
same,growth inhibition,[3]; at 33.0 µM,62% (inactive)
same,growth inhibition,[3]; at 100.0 µM,87% (active)
same,growth inhibition,[4]; at 1.2 µM,8% (inactive)
same,growth inhibition,[4]; at 3.7 µM,29% (inactive)
same,growth inhibition,[4]; at 11.0 µM,56% (inactive)
same,growth inhibition,[4]; at 33.0 µM,86% (active)
same,growth inhibition,[4]; at 100.0 µM,91% (active)
same,growth inhibition,[5]; at 1.2 µM,4% (inactive)
same,growth inhibition,[5]; at 3.7 µM,5% (inactive)
same,growth inhibition,[5]; [16],17% (inactive)
same,growth inhibition,[5]; at 11.0 µM,42% (inactive)
same,growth inhibition,[5]; at 33.0 µM,83% (active)
same,growth inhibition,[5]; [17],81% (active)
same,growth inhibition,[5]; at 50.0 µM,-18.2% (inactive) and 82.3% (active)
same,growth inhibition,[5]; at 100.0 µM,92% (active)
same,growth inhibition,[6]; at 1.2 µM,-13% (inactive)
same,growth inhibition,[6]; at 3.7 µM,-7% (inactive)
same,growth inhibition,[6]; [16],-2% (inactive)
same,growth inhibition,[6]; at 11.0 µM,26% (inactive)
same,growth inhibition,[6]; at 33.0 µM,82% (active)
same,growth inhibition,[6]; [17],43% (inactive)
same,growth inhibition,[6]; at 50.0 µM,8.6% (inactive) and 88.3% (active)
same,growth inhibition,[6]; at 100.0 µM,91% (active)
same,growth inhibition,[7]; at 1.2 µM,-3% (inactive)
same,growth inhibition,[7]; at 3.7 µM,1% (inactive)
same,growth inhibition,[7]; at 11.0 µM,47% (inactive)
same,growth inhibition,[7]; at 33.0 µM,84% (active)
same,growth inhibition,[7]; at 100.0 µM,92% (active)
same,growth inhibition,[8]; [16],53% (inactive)
same,growth inhibition,[8]; [17],95% (active)
same,growth inhibition,[8]; at 50.0 µM,-10.6% (inactive) and 89.8% (active)
same,growth inhibition,[9]; at 1.2 µM,-2% (inactive)
same,growth inhibition,[9]; at 3.7 µM,16% (inactive)
same,growth inhibition,[9]; at 11.0 µM,47% (inactive)
same,growth inhibition,[9]; at 33.0 µM,83% (active)
same,growth inhibition,[9]; at 100.0 µM,93% (active)
same,growth inhibition,[10]; [16],13% (inactive)
same,growth inhibition,[10]; [17],95% (active)
same,growth inhibition,[10]; at 50.0 µM,-1.5% (inactive) and 90.4% (active)
same,growth inhibition,[11]; at 1.2 µM,-6% (inactive)
same,growth inhibition,[11]; at 3.7 µM,3% (inactive)
same,growth inhibition,[11]; [16],6% (inactive)
same,growth inhibition,[11]; at 11.0 µM,49% (inactive)
same,growth inhibition,[11]; at 33.0 µM,90% (active)
same,growth inhibition,[11]; [17],91% (active)
same,growth inhibition,[11]; at 50.0 µM,-6.8% (inactive) and 87.5% (active)
same,growth inhibition,[11]; at 100.0 µM,92% (active)
same,growth inhibition,[12]; at 1.2 µM,-4% (inactive)
same,growth inhibition,[12]; at 3.7 µM,21% (inactive)
same,growth inhibition,[12]; at 11.0 µM,48% (inactive)
same,growth inhibition,[12]; at 33.0 µM,87% (active)
same,growth inhibition,[12]; at 100.0 µM,94% (active)
same,growth inhibition,[13]; at 1.2 µM,3% (inactive)
same,growth inhibition,[13]; at 3.7 µM,5% (inactive)
same,growth inhibition,[13]; at 11.0 µM,47% (inactive)
same,growth inhibition,[13]; at 33.0 µM,83% (active)
same,growth inhibition,[13]; at 100.0 µM,90% (active)
same,growth inhibition,[14]; at 1.2 µM,7% (inactive)
same,growth inhibition,[14]; at 3.7 µM,28% (inactive)
same,growth inhibition,[14]; at 11.0 µM,57% (inactive)
same,growth inhibition,[14]; at 33.0 µM,85% (active)
same,growth inhibition,[14]; at 100.0 µM,93% (active)
same,growth inhibition,[15]; at 1.2 µM,0% (inactive)
same,growth inhibition,[15]; at 3.7 µM,22% (inactive)
same,growth inhibition,[15]; at 11.0 µM,50% (inactive)
same,growth inhibition,[15]; at 33.0 µM,86% (active)
same,growth inhibition,[15]; at 100.0 µM,93% (active)
